The results in this text go back to article PMC7862700, “An all-to-all approach to the identification of sequence-specific readers for epigenetic DNA modifications on cytosine”.

Holding throughout (assay): DAPPL (digital affinity profiling via proximity ligation, sequencing); 10 mM Tris-HCl pH 7.5, 50 mM NaCl, 1 mM DTT, 4% glycerol, room temperature, 30 min; GST-TFs on glutathione beads, 16-mer random dsDNA library, 0.1% formaldehyde crosslink after washing; high values mean tight binding
One experiment has as its target T1, FLI1 (Homo sapiens, UniProt Q01543 1-452).
T1 sequence: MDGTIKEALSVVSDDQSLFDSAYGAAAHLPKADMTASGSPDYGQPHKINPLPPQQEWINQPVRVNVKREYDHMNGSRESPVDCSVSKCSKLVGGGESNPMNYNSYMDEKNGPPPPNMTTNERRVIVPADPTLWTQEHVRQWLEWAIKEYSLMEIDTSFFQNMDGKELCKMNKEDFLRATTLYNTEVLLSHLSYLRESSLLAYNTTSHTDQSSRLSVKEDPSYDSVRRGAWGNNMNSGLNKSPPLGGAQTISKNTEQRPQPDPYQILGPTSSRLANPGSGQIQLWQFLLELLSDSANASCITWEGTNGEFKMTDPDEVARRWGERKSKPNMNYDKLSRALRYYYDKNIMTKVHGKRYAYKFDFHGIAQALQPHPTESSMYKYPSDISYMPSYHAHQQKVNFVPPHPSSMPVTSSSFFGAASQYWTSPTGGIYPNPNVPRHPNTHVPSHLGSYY
To be noted: protein: recombinant; tags: N-terminal GST; dsDNA, one strand shown. The method, boiled down:
(§1)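 Human transcription factors were made in yeast as GST fusions, captured on glutathione beads and barcoded with DNA. With a tag-only sample included, the pool was incubated with 200 nmole of a random double-stranded 16-mer DNA library in Tris/NaCl/DTT/glycerol buffer at room temperature for 30 min, then crosslinked with 0.1% formaldehyde after washing, ligated by proximity, amplified and sequenced. For binding signal, each hexamer's read frequency for a factor is divided by its frequency for the tag-only sample.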

The target of the next experiment is T2, ELK1 (Homo sapiens, UniProt P19419 1-428).
T2 sequence: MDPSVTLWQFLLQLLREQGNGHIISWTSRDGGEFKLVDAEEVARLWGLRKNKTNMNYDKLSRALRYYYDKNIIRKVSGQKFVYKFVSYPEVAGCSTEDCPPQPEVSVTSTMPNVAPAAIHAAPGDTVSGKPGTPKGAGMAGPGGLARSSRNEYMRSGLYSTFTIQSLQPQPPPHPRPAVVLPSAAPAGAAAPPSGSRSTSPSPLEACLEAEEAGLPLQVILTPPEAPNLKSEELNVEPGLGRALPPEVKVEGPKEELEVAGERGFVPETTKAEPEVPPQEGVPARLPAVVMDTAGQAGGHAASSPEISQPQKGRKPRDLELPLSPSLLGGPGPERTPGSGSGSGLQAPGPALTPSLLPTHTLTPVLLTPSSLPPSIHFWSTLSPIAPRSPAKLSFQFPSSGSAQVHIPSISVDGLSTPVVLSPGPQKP
Particulars: protein: recombinant; tags: N-terminal GST; dsDNA, one strand shown. The method, boiled down: as §1

The target of a further experiment is T3, GABPA (Homo sapiens, UniProt Q06546 1-454).
T3 sequence: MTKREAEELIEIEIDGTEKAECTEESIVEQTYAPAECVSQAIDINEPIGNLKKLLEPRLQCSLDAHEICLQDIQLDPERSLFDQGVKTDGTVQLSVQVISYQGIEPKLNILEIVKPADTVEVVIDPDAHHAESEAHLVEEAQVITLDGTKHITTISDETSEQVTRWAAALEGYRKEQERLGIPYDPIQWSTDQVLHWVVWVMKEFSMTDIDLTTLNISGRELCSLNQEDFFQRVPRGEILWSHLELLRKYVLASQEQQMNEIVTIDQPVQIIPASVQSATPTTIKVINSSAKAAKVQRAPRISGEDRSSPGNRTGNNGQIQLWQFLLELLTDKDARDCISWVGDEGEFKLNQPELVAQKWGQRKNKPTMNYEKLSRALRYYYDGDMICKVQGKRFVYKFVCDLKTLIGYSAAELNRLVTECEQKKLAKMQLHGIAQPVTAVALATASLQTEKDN
Particulars: protein: recombinant; tags: N-terminal GST; dsDNA, one strand shown. An outline of the steps: as §1

The target of another experiment is T4, ERG (Homo sapiens, UniProt P11308 1-479).
T4 sequence: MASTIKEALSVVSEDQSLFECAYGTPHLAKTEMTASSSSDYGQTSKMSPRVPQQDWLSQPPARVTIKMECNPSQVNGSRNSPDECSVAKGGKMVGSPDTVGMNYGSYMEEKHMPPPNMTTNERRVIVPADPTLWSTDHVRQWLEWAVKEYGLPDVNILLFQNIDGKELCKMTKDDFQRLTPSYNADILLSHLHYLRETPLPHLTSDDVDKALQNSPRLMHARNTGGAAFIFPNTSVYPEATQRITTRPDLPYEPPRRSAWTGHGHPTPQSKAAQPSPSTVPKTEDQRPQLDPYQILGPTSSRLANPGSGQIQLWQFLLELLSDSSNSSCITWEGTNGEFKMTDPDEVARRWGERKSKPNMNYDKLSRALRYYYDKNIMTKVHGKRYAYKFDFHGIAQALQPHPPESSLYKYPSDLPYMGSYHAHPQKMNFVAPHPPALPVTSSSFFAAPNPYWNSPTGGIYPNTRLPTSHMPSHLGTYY
Particulars: protein: recombinant; tags: N-terminal GST; dsDNA, one strand shown. The method, boiled down:
as §1

Another experiment has as its target ELF1 (Homo sapiens, UniProt P32519 1-619). To be noted: protein: recombinant; tags: N-terminal GST; dsDNA, one strand shown. An outline of the steps:
as §1

Another experiment addresses T5, EHF (Homo sapiens, UniProt Q9NZC4 1-300).
T5 sequence: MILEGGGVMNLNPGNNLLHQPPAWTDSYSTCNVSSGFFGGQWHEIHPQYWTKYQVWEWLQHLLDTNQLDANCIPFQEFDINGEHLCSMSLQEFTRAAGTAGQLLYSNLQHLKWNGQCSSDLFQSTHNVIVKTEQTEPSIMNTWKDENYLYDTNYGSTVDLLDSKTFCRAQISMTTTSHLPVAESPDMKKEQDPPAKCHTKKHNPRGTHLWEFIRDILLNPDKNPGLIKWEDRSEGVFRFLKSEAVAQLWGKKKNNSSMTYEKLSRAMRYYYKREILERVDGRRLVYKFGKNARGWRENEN
To be noted: protein: recombinant; tags: N-terminal GST; dsDNA, one strand shown. An outline of the steps:
as §1

For another experiment, the target named is SPI1 (Homo sapiens, UniProt P17947 1-270). To be noted: protein: recombinant; tags: N-terminal GST; dsDNA, one strand shown. An outline of the steps:
as §1

Another experiment has as its target SPIB (Homo sapiens, UniProt Q01892 1-262). To be noted: protein: recombinant; tags: N-terminal GST; dsDNA, one strand shown. The method, boiled down: as §1
For a further experiment, the target named is T6, ELK3 (Homo sapiens, UniProt P41970 1-407).
T6 sequence: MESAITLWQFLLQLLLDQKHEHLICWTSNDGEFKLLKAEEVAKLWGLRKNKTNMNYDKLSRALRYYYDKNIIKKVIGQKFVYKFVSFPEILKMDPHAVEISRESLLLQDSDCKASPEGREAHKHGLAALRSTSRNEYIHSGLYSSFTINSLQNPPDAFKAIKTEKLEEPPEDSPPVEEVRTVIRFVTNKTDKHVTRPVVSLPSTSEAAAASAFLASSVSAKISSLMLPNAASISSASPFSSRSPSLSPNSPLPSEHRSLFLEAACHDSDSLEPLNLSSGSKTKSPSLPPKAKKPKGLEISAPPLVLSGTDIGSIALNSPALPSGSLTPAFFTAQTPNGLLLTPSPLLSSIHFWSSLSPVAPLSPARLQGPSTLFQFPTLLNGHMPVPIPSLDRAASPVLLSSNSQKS
Particulars: protein: recombinant; tags: N-terminal GST; dsDNA, one strand shown. An outline of the steps: as §1

Another experiment deals with T7, FEV (Homo sapiens, UniProt Q99581 1-238).
T7 sequence: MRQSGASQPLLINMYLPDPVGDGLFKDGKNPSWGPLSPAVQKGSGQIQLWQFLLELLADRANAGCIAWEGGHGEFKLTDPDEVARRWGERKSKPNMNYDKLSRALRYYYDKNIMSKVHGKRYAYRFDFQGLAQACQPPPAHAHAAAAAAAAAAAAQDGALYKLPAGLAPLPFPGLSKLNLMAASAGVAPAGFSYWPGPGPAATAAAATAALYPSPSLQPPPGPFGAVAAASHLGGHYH
Particulars: protein: recombinant; tags: N-terminal GST; dsDNA, one strand shown. The method, boiled down:
as §1

In the next experiment the target is ETV5 (Homo sapiens, UniProt P41161 1-510). Particulars: protein: recombinant; tags: N-terminal GST; dsDNA, one strand shown. An outline of the steps:
as §1

A further experiment addresses HSF1 (Homo sapiens, UniProt Q00613 1-529). Particulars: protein: recombinant; tags: N-terminal GST; chain copies: 3; dsDNA, one strand shown. An outline of the steps:
as §1

Another experiment concerns the target T8, SPIC (Homo sapiens, UniProt Q8N5J4 1-248).
T8 sequence: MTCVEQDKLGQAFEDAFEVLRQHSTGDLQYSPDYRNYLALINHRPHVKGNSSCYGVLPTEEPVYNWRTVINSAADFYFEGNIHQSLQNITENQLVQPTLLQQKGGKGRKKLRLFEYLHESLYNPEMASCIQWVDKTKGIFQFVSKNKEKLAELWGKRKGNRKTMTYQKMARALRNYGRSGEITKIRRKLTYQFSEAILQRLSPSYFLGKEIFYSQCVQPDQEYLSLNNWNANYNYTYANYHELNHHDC
To be noted: protein: recombinant; tags: N-terminal GST; dsDNA, one strand shown. An outline of the steps:
as §1

A further experiment has as its target ELF4 (Homo sapiens, UniProt Q99607 1-663). Particulars: protein: recombinant; tags: N-terminal GST; dsDNA, one strand shown. An outline of the steps:
as §1

For another experiment, the target named is T9, ELK4 (Homo sapiens, UniProt P28324-2 1-405).
T9 sequence: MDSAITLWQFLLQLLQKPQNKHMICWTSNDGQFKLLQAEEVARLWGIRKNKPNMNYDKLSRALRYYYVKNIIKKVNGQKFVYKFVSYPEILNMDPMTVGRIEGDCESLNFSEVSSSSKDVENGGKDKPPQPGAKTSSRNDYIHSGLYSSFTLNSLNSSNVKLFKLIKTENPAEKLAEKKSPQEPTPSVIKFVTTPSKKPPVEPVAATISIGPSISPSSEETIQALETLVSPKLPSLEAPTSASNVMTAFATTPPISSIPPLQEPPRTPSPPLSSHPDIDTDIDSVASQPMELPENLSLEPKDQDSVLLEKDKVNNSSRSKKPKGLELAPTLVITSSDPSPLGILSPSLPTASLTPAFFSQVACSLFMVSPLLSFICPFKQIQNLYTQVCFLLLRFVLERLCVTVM
Particulars: protein: recombinant; tags: N-terminal GST; dsDNA, one strand shown. The method, boiled down: as §1

A further experiment deals with T10, ETV2 (Homo sapiens, UniProt O00321 1-342).
T10 sequence: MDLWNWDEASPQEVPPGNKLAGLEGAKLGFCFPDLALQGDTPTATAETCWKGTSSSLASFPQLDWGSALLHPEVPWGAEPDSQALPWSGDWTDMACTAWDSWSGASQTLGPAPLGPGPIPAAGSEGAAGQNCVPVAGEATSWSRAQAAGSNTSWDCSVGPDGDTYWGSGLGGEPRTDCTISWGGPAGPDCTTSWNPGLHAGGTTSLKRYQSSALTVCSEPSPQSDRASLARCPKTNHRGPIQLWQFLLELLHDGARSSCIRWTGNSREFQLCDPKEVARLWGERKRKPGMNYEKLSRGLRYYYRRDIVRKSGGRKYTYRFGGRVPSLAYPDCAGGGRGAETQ
To be noted: protein: recombinant; tags: N-terminal GST; dsDNA, one strand shown. The method, boiled down: as §1

The next experiment addresses T11, ELF3 (Homo sapiens, UniProt P78545 1-371).
T11 sequence: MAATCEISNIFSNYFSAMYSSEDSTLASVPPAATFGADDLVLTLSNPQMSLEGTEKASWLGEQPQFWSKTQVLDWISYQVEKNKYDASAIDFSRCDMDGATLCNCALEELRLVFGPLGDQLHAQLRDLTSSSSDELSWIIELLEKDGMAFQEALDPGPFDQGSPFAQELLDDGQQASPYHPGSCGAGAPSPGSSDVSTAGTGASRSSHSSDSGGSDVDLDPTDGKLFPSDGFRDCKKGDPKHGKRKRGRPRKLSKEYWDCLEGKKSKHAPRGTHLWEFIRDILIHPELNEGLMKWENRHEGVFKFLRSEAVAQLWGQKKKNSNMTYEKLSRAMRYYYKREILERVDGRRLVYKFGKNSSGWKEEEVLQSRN
To be noted: protein: recombinant; tags: N-terminal GST; dsDNA, one strand shown. The method, boiled down:
as §1

Another experiment deals with CRX (Homo sapiens, UniProt O43186 1-299). To be noted: protein: recombinant; tags: N-terminal GST; dsDNA, one strand shown. The method, boiled down: as §1
For another experiment, the target named is ETV1 (Homo sapiens, UniProt P50549 1-477). Particulars: protein: recombinant; tags: N-terminal GST; dsDNA, one strand shown. An outline of the steps: as §1
ETV1, sequence (P50549 whole entry): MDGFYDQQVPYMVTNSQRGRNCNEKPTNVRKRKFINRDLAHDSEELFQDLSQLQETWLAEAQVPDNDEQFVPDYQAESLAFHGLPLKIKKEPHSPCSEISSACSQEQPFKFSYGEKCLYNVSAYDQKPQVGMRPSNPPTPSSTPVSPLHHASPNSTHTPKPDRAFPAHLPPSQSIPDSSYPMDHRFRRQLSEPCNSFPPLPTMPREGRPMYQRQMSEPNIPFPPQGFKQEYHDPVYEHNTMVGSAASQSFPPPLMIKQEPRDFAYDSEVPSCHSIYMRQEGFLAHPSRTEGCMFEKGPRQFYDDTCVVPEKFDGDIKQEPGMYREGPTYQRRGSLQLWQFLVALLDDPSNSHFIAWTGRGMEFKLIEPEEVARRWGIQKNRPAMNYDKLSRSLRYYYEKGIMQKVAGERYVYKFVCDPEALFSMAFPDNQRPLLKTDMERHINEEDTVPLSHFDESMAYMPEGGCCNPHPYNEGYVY

CRX, sequence (O43186 whole entry): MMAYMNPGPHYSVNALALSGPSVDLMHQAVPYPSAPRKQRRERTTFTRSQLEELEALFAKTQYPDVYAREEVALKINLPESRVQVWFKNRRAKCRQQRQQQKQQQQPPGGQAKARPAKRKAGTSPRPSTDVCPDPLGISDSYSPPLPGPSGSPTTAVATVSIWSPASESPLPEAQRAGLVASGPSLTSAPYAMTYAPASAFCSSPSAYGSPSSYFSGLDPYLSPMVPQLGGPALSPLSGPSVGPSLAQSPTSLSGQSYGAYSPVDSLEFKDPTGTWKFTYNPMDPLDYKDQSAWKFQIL
ELF4, sequence (Q99607 whole entry): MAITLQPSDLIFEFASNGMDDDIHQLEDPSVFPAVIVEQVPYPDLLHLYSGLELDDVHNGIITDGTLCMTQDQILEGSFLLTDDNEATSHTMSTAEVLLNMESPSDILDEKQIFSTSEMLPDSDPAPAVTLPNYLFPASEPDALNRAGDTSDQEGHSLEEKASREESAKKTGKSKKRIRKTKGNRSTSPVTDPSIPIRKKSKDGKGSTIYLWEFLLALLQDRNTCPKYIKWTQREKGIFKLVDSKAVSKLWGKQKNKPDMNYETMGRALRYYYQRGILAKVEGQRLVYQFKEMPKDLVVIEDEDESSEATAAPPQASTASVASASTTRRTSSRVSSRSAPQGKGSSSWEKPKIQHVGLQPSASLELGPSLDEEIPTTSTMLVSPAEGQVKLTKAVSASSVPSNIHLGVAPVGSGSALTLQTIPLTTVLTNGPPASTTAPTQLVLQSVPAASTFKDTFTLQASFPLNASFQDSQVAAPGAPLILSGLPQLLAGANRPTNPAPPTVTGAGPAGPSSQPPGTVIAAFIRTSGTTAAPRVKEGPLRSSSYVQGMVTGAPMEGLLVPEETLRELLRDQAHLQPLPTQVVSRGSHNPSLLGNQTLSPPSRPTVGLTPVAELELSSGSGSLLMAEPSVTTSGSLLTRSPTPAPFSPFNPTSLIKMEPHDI
ELF1, sequence (P32519 whole entry): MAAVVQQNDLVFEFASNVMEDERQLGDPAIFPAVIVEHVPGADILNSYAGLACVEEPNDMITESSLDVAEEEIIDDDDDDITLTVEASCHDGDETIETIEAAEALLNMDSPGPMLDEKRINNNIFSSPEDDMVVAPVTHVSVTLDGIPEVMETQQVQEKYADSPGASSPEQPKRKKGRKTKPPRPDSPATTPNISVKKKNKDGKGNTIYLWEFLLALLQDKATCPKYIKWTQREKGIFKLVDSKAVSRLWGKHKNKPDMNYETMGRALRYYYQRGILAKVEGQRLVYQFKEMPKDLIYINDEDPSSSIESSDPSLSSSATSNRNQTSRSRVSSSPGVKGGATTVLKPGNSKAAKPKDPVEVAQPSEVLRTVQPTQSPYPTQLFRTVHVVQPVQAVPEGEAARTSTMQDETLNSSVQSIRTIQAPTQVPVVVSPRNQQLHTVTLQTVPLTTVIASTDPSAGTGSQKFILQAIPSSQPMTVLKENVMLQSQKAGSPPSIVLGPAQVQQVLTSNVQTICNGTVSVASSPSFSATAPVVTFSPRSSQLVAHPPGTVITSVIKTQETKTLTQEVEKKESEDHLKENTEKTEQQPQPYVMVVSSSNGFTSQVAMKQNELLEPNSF
HSF1, sequence (Q00613 whole entry): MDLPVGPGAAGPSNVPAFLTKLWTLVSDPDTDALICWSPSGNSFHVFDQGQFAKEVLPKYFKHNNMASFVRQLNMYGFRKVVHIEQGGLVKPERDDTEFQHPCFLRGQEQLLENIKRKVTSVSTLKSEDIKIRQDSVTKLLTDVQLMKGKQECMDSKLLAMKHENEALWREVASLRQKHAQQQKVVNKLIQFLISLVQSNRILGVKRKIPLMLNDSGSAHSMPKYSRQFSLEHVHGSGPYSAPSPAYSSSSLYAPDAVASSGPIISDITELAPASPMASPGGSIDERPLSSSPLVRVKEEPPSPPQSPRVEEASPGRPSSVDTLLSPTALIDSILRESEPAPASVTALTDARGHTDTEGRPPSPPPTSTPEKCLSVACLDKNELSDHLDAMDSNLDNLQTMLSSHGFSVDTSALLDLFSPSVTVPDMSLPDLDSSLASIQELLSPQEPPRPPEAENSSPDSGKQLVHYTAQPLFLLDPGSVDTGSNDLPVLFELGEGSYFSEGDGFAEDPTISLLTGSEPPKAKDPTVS
ETV5, sequence (P41161 whole entry): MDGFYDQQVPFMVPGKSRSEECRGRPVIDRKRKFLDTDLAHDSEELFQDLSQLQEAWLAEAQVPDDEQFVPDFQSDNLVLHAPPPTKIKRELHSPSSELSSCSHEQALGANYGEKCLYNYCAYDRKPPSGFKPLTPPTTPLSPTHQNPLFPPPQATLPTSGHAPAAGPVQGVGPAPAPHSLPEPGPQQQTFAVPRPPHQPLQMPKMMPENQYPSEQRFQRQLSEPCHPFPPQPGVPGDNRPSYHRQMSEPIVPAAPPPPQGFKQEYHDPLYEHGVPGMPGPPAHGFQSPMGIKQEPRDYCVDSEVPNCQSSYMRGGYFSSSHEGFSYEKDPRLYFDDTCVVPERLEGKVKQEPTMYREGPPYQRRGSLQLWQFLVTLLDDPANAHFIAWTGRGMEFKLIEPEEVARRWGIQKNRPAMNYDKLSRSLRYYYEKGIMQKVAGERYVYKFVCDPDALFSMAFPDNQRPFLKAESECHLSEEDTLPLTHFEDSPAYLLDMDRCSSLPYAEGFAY
SPIB, sequence (Q01892 whole entry): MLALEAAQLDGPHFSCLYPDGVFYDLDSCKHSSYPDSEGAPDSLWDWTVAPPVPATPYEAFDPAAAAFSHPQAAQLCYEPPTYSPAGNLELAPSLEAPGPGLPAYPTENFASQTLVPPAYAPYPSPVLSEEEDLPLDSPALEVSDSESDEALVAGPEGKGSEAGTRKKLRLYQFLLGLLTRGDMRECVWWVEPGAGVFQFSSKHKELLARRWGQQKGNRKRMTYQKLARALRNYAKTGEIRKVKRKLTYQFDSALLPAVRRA

TGTATT: the binding signal in the experiment with FLI1 was 1.38 fold enrichment (6-mer frequency, TF over GST control); with ELK1, 1.31 fold enrichment (6-mer frequency, TF over GST control); with GABPA it was 1.33 fold enrichment (6-mer frequency, TF over GST control); with ERG, 1.32 fold enrichment (6-mer frequency, TF over GST control); with ELF1 it was 1.37 fold enrichment (6-mer frequency, TF over GST control); with EHF it was 1.34 fold enrichment (6-mer frequency, TF over GST control). Moreover, the binding signal with SPI1 is 1.28 fold enrichment (6-mer frequency, TF over GST control); with SPIB, 1.28 fold enrichment (6-mer frequency, TF over GST control); with ELK3 it was 1.43 fold enrichment (6-mer frequency, TF over GST control); with FEV it was 1.34 fold enrichment (6-mer frequency, TF over GST control); with ETV5, 1.33 fold enrichment (6-mer frequency, TF over GST control); with HSF1, 1.3 fold enrichment (6-mer frequency, TF over GST control). Also, the binding signal was 1.4 fold enrichment (6-mer frequency, TF over GST control) with SPIC; 1.36 fold enrichment (6-mer frequency, TF over GST control) in the experiment with ELF4; 1.33 fold enrichment (6-mer frequency, TF over GST control) with ELK4; 1.32 fold enrichment (6-mer frequency, TF over GST control) with ETV2; 1.24 fold enrichment (6-mer frequency, TF over GST control) in the experiment with ELF3; 1.56 fold enrichment (6-mer frequency, TF over GST control) with CRX. For the same sequence, the binding signal with ETV1 was 1.4 fold enrichment (6-mer frequency, TF over GST control).
